# Assay results published in PubChem BioAssay (NCATS).
# Several values for one entry are separate records, joined by “and”; a condition that tells them apart may be missing. Identical values can stand only once. Records with an inconclusive call do not appear. A call without a number means that no potency is given here. More than one record can exist for a structure, and the calls need not agree. Activity calls are given as the source filed them. Unless noted, the call rests on the fitted dose curve; in most records, active means well fitted curve in the direction sought with a large enough effect; inconclusive means small, poorly fitted or top-dose-only effect, or another doubt; inactive means no such curve, though single readings can be large; an effect the other way counts as inactive or inconclusive.
# How the values were obtained:
# [1] = A High-Content qHTS Against Drug Library for the Identification of Small Molecules that Inhibit DYT1 Early Onset Primary Dystonia-Associated Cell Pathology (AID 1645839; calls by dose curve; further: potency means the concentration at half of the fitted maximal effect); conditions: HEK293 Flp-In EGFP-delE TorsinA, punctate imaging, 48 h; series mostly up to 46.1 µM
# Summary of the method: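 Cells were seeded and left for 24 h, then dosed with compound alongside tetracycline induction of mutant EGFP-TorsinA. They were incubated for 48 h, fixed in 4% paraformaldehyde, permeabilized and imaged for mislocalization (%pathology) and cell count.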
# [2] = target: Cytochrome P450 2D6 (Homo sapiens) (UniProt P10635); test: Cytochrome P450 family 2 subfamily D member 6 (CYP2D6) small molecule antagonists: luciferase biochemical (cell-free) qHTS assay (AID 1645840; active means well fitted curve in the direction sought with a large enough effect in the repeat runs; an effect the other way counts as inactive or inconclusive; further: nearly all actives have a fitted effect of over 55% in size; further: potency means the concentration at half of the fitted maximal effect); conditions: P450-Glo CYP2D6 enzyme, luciferin luminescence, 1 h; series mostly up to 57.4 µM
# Summary of the method: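 P450-Glo CYP2D6 system: proluciferin substrate converted by enzyme to luciferin, read by luminescence proportional to activity. Enzyme-substrate mix with compound 10 min at room temperature, then NADPH regeneration 1 h before detection reagent.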
# [3] = target: Cytochrome P450 2C9 (Homo sapiens) (UniProt P11712); test: Cytochrome P450 family 2 subfamily C member 9 (CYP2C9) small molecule antagonists: luciferase biochemical (cell-free) qHTS assay (AID 1645842; active means well fitted curve in the direction sought with a large enough effect in the repeat runs; an effect the other way counts as inactive or inconclusive; further: nearly all actives have a fitted effect of over 55% in size; further: potency means the concentration at half of the fitted maximal effect); conditions: P450-Glo CYP2C9 enzyme assay, luciferin luminescence; series mostly up to 57.4 µM
# Summary of the method: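 P450-Glo CYP2C9 system: proluciferin substrate with enzyme in mix containing 0.4% BSA, 10 min at room temperature, then NADPH regeneration solution added and incubated 1 h at 37C. Detection reagent stopped reaction; luminescence read after 20 min as RLU.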
# Papain (Carica papaya) = Papain (Carica papaya) (UniProt P00784); test: Primary qHTS assay for inhibitors of the protease papain (AID 1645873); conditions: papain Z-FR-AMC cleavage, AMC fluorescence; series mostly up to 49.8 µM;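 further: papain turnover of Z-FR-AMC read as the AMC fluorescence gain over 10 min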; further: potency means the concentration at half of the fitted maximal effect
# [4] = Primary qHTS for inhibitors of nuclear receptor binding SET domain protein 2 (NSD2) in an isogenic RCH-ACV NSD2 p.E1099K mutant (9B) (AID 1645876); conditions: RCH-ACV NSD2 E1099K (9B) viability, CellTiter-Glo, 72 h; series mostly up to 44.9 µM; further: nearly all actives have a fitted effect of over 70% in size; further: potency means the concentration at half of the fitted maximal effect
# [5] = Primary qHTS for inhibitors of nuclear receptor binding SET domain protein 2 (NSD2) in an RCH-ACV wild type WT cells (2C) (AID 1645877); conditions: RCH-ACV (leukaemia line) NSD2 WT (2C) viability, CellTiter-Glo, 72 h; series mostly up to 44.9 µM; further: nearly all actives have a fitted effect of over 70% in size; further: potency means the concentration at half of the fitted maximal effect
# [6] = NCATS anti-infectives library activity on the primary C. elegans qHTS viability assay (AID 1745855; calls by dose curve); conditions: C. elegans worm area imaging, day 7; series mostly up to 41.8 µM
# Summary of the method: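 Titration-based screen in worms: eggs hatched overnight in M9, L1 larvae fed TOP10 capsules in S medium with compound, incubated 21 °C for 7 days; fluorescent objects gated by size and intensity at days 0, 3 and 7.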
# [7] = target: N-terminal Xaa-Pro-Lys N-methyltransferase 1 (Homo sapiens) (UniProt Q9BV86); test: Confirmatory qHTS for Inhibitors of N-terminal methyltransferase 1 (NTMT1): MTaseGlo Assay (AID 1645874); conditions: NTMT1 enzyme, MTase-Glo SAH luminescence; series mostly up to 100 µM;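 further: luminescence from SAH made as NTMT1 methylates SPKRIA peptide using SAM; nearly all actives have a fitted effect of over 65% in size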
# Summary of the method: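 Room-temperature NTMT1 reaction, 30 min, with 100 uM SAM and 1 uM SPKRIA substrate; enzyme 125 nM. Read-out: MTase-Glo luminescence, normalized to no-enzyme and DMSO controls.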
# [8] = target: Cytochrome P450 3A4 (Homo sapiens) (UniProt P08684); test: Cytochrome P450 family 3 subfamily A member 4 (CYP3A4) small molecule antagonists: luciferase qHTS assay (AID 1645841; active means well fitted curve in the direction sought with a large enough effect in the repeat runs; an effect the other way counts as inactive or inconclusive; further: nearly all actives have a fitted effect of over 45% in size); conditions: P450-Glo CYP3A4 enzyme assay, luciferin luminescence; series mostly up to 57.4 µM
# Summary of the method: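 P450-Glo CYP3A4 enzyme with proluciferin substrate preincubated 10 min with compound at room temperature, then NADPH regeneration 1 h. Luciferin detection reagent added for 20 min; luminescence recorded. Ketoconazole positive control.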
# [9] = target: Catechol O-methyltransferase (Homo sapiens) (UniProt P21964); test: Confirmatory Screen for Target Class Profiling of Small Molecule Inhibitors of Methyltransferases (AID 1745852; calls by dose curve); conditions: MTase-Glo luminescence, SAH detection, recombinant enzyme; measured here: COMT max response; stronger effect = lower value
# [10] = target: Guanidinoacetate N-methyltransferase (Homo sapiens) (UniProt Q14353); test: as above; conditions: MTase-Glo luminescence, SAH detection, recombinant enzyme; activity change, negative = inhibition: at 57.3 µM (top of the series) unless noted
# [11] = target: Nicotinamide N-methyltransferase (Homo sapiens) (UniProt P40261); test: as above; conditions: MTase-Glo luminescence, SAH detection, recombinant enzyme; measured here: NNMT max response; stronger effect = lower value
# [12] = target: Phenylethanolamine N-methyltransferase (Homo sapiens) (UniProt P11086); test: as above; conditions: MTase-Glo luminescence, SAH detection, recombinant enzyme; measured here: PNMT max response; stronger effect = lower value
# Chain of Phenylethanolamine N-methyltransferase (Homo sapiens) (P11086 whole entry, looked up): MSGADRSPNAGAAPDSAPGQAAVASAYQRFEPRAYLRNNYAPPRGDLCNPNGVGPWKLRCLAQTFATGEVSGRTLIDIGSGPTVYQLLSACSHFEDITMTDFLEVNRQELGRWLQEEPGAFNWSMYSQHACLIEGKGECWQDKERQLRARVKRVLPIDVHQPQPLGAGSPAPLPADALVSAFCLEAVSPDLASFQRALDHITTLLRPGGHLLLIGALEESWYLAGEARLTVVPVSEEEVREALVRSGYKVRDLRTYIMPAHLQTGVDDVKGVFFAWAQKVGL
# Chain of Cytochrome P450 2D6 (Homo sapiens) (P10635 whole entry, looked up): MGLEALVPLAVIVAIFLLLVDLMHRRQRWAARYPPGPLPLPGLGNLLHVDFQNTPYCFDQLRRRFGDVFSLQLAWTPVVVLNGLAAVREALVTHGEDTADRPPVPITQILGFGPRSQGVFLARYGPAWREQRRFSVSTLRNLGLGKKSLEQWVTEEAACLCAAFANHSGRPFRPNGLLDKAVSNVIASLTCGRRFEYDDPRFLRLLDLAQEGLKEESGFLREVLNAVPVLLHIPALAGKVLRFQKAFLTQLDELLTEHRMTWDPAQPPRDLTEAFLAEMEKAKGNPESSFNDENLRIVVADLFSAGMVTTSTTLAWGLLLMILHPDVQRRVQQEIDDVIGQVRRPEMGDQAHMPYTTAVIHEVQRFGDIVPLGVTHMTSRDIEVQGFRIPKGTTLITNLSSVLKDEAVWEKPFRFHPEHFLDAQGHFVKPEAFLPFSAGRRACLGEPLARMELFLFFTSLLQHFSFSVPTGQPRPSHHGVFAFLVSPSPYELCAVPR
# Chain of Cytochrome P450 2C9 (Homo sapiens) (P11712 whole entry, looked up): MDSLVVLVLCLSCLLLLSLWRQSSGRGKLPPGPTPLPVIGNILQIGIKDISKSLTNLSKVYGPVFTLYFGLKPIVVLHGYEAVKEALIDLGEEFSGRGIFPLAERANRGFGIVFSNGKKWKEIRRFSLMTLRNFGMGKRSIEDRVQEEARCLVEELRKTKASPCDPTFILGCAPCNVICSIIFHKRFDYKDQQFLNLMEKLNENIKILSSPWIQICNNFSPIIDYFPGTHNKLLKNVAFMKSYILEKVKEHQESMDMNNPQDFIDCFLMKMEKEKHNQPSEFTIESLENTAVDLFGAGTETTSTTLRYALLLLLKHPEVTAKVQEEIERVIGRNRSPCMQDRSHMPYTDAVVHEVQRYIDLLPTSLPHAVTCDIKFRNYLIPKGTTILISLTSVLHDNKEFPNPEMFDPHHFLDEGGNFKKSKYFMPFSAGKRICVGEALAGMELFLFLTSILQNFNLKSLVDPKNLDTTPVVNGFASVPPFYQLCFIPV
# Chain of Papain (Carica papaya) (P00784 whole entry, looked up, the tested form may be a part): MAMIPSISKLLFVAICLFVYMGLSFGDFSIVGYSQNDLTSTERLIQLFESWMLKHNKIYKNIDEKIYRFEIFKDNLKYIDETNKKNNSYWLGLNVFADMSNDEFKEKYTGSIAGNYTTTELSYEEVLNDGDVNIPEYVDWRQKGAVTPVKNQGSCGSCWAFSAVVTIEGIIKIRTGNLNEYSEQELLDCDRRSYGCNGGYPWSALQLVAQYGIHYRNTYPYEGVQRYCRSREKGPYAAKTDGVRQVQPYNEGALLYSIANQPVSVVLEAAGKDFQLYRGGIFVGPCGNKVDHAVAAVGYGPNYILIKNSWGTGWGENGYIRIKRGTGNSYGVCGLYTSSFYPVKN
# Chain of Cytochrome P450 3A4 (Homo sapiens) (P08684 whole entry, looked up): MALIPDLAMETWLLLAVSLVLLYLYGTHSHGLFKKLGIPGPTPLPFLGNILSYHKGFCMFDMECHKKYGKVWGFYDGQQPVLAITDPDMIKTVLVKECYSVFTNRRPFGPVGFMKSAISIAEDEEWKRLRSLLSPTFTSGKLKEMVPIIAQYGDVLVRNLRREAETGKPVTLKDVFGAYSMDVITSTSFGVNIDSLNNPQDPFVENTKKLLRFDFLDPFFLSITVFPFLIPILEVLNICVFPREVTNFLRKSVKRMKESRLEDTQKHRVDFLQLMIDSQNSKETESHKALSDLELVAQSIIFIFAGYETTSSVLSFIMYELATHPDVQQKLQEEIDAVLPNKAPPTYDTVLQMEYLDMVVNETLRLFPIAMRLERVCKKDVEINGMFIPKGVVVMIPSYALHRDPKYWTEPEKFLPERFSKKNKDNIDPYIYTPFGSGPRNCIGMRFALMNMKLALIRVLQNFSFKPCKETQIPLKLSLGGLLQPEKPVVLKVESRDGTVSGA
# Chain of Nicotinamide N-methyltransferase (Homo sapiens) (P40261 whole entry, looked up): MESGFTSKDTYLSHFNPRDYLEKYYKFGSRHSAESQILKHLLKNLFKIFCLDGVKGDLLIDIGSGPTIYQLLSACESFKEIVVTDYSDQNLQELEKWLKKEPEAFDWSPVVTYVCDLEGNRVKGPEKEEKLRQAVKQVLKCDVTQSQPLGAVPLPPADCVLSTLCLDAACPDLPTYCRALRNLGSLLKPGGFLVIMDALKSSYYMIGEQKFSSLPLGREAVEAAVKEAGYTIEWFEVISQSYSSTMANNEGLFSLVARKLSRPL
# Chain of Catechol O-methyltransferase (Homo sapiens) (P21964 whole entry, looked up): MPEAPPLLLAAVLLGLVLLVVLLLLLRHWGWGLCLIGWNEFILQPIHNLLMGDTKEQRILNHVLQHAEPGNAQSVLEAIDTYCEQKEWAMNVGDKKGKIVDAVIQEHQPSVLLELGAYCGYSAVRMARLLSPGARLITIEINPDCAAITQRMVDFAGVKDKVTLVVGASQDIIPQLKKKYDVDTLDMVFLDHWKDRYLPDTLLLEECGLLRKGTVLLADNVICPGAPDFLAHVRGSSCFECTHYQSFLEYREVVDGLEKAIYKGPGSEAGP
# Chain of N-terminal Xaa-Pro-Lys N-methyltransferase 1 (Homo sapiens) (Q9BV86 whole entry, looked up): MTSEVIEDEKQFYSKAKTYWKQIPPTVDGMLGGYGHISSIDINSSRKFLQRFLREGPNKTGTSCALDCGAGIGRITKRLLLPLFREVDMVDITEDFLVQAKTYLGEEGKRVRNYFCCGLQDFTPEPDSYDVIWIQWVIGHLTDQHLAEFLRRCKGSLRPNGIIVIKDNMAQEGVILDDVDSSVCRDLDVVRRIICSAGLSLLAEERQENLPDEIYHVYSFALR
compound,measurement,setting,value
Nc1nc2c(ncn2COCCO)c(=O)[nH]1,Potency,[1],inactive
same,Potency,[2],inactive
same,Potency,[3],inactive
same,Potency,Papain (Carica papaya),inactive
same,Potency,[4],inactive
same,Potency,[5],inactive
C#Cc1cccc(Nc2ncnc3cc(OCCOC)c(OCCOC)cc23)c1,Potency,[1],inactive
same,Potency,[2],inactive
same,Potency,[3],inactive
same,Potency,[4],8.41 µM (active)
same,Potency,[5],9.44 µM (active)
same,Potency,[6],inactive
Cn1cnc([N+](=O)[O-])c1Sc1ncnc2nc[nH]c12,Potency,[1],35.5 µM (active) and inactive
same,Potency,[2],inactive
same,Potency,[3],inactive
same,Potency,Papain (Carica papaya),inactive
same,Potency,[4],959 nM (active) and 1.19 µM (active) and 4.17 µM (active)
same,Potency,[5],1.35 µM (active) and 944 nM (active) and 3.72 µM (active)
N[C@@H]1CONC1=O,Potency,[1],inactive
same,Potency,[2],inactive
same,Potency,[3],inactive
same,Potency,Papain (Carica papaya),inactive
same,Potency,[4],inactive
same,Potency,[5],inactive
CCn1cc(C(=O)O)c(=O)c2cc(F)c(N3CCNC(C)C3)c(F)c21 (stereo unspecified),Potency,[1],inactive
same,Potency,[2],inactive
same,Potency,[3],inactive
same,Potency,Papain (Carica papaya),15.8 µM (active)
same,Potency,[4],inactive
same,Potency,[5],inactive
NCCc1ccc(O)c(O)c1,Potency,[1],inactive
same,Potency,[2],inactive
same,Potency,[3],inactive
same,Potency,Papain (Carica papaya),inactive
same,Potency,[4],inactive and 23.5 µM (active)
same,Potency,[5],inactive
COc1ccc2nc(S(=O)Cc3ncc(C)c(OC)c3C)[nH]c2c1 (stereo unspecified),Potency,[1],inactive
same,Potency,[2],inactive
same,Potency,[4],inactive
CCCc1nn(C)c2c(=O)[nH]c(-c3cc(S(=O)(=O)N4CCN(C)CC4)ccc3OCC)nc12,Potency,[1],inactive
same,Potency,[2],inactive
same,Potency,[3],13.5 µM (active)
same,Potency,Papain (Carica papaya),inactive
same,Potency,[4],inactive
same,Potency,[5],10.6 µM (active) and inactive
Cc1ccc(-n2nc(C(C)(C)C)cc2NC(=O)Nc2ccc(OCCN3CCOCC3)c3ccccc23)cc1,Potency,[2],4.9 µM (active)
same,Potency,[3],9.77 µM (active)
same,Potency,[4],23.7 µM (active) and inactive
same,Potency,[5],21.1 µM (active)
N#Cc1ccc(C(c2ccc(C#N)cc2)n2cncn2)cc1,Potency,[2],inactive
same,Potency,[4],inactive
same,Potency,[5],inactive
OCCn1cc(-c2cnc3nnn(Cc4ccc5ncccc5c4)c3n2)cn1,Potency,[2],inactive
same,Potency,[7],inactive
same,Potency,[4],inactive
same,Potency,[5],inactive
CN(C)C(=O)c1ccc(S(=O)(=O)c2ccc(NC(=O)[C@@](C)(O)C(F)(F)F)c(Cl)c2)cc1,Potency,[2],inactive
same,Potency,[3],6.74 µM (active)
CN(C(=O)c1ccc(F)cc1C(F)(F)F)C1CCN(c2nnc(-c3ccnn3C)c3ccccc23)CC1,Potency,[2],inactive
CCOc1cc(C(=O)Nc2ccc(Cl)c(-c3nc4ccccc4[nH]3)c2)cc(OCC)c1OCC,Potency,[2],inactive
same,Potency,[3],inactive
CCOc1ccn(-c2ccc(F)cc2)c(=O)c1C(=O)Nc1ccc(Oc2ccnc(N)c2Cl)c(F)c1,Potency,[2],inactive
same,Potency,[3],inactive
same,Potency,[4],7.28 µM (active) and 11.8 µM (active)
same,Potency,[5],8.17 µM (active) and 7.42 µM (active)
COc1cc(Oc2ccnc3cc(OC)c(OC)cc23)ccc1NC(=O)NC(C)c1nccs1 (stereo unspecified),Potency,[2],inactive
same,Potency,[3],0.601 µM (active)
same,Potency,[4],inactive and 13.2 µM (active)
same,Potency,[5],inactive and 8.33 µM (active)
O=C(O)COCCN1CCN(C(c2ccccc2)c2ccc(Cl)cc2)CC1 (stereo unspecified),Potency,[1],inactive
same,Potency,Papain (Carica papaya),inactive
COc1ccc(-c2c(-c3ccc(O)cc3O)n[nH]c2C)cc1,Potency,[2],4.47 µM (active)
same,Potency,[3],3.55 µM (active)
same,Potency,[4],inactive
same,Potency,[5],inactive
COc1cc2nccc(Oc3ccc(NC(=O)NC4CC4)c(Cl)c3)c2cc1C(N)=O,Potency,[2],inactive
same,Potency,[3],12 µM (active)
CNC(=O)c1ccccc1Sc1ccc2c(/C=C/c3ccccn3)n[nH]c2c1,Potency,[1],inactive
same,Potency,[3],3.47 µM (active)
same,Potency,[4],750 nM (active) and 916 nM (active) and 4.17 µM (active)
same,Potency,[5],531 nM (active) and 1.03 µM (active) and 833 nM (active)
CCN(CCCO)CCCOc1ccc2c(Nc3cc(CC(=O)Nc4cccc(F)c4)[nH]n3)ncnc2c1,Potency,[8],inactive
C[C@@H]1CN(Cc2ccc(F)cc2)[C@@H](C)CN1C(=O)c1cc2c(C(=O)C(=O)N(C)C)cn(C)c2cc1Cl,Potency,[3],7.56 µM (active)
O=c1n(CCCN2CCN(c3cccc(Cl)c3)CC2)nc2ccccn12,Potency,[1],inactive
same,Potency,[3],inactive
same,Potency,[5],inactive
Cc1ccccc1C(OCCN(C)C)c1ccccc1 (stereo unspecified),Potency,[1],inactive
same,Potency,[3],inactive
same,Potency,Papain (Carica papaya),inactive
same,Potency,[4],inactive
same,Potency,[5],inactive
same,activity,[9],-2.48%
same,"activity change, negative = inhibition",[10],6.46%
same,activity,[11],-5.32%
same,activity,[12],-1.88%
CNCc1ccc(-c2[nH]c3cc(F)cc4c3c2CCNC4=O)cc1,Potency,[8],inactive
same,Potency,[3],6.01 µM (active)
same,Potency,[4],16.3 µM (active) and 11.8 µM (active)
same,Potency,[5],7.28 µM (active) and 7.42 µM (active)
same,activity,[9],-6.4%
same,"activity change, negative = inhibition",[10],-1.39%
same,activity,[11],-24.3%
same,activity,[12],-15.2%
CC[C@@H](C)[C@H](NC(=O)[C@H](CC1CCCCC1)NC(=O)c1ccno1)C(=O)N1CCC2(CCc3ccccc32)CC1,Potency,[2],inactive
same,Potency,[3],inactive
same,Potency,[4],inactive
same,Potency,[5],inactive
O=C(Nc1cccnc1)N1CCC(Cc2cccc(Oc3ccc(C(F)(F)F)cn3)c2)CC1,Potency,[2],4.25 µM (active)
same,Potency,[3],10.7 µM (active)
same,Potency,[4],6.49 µM (active) and 7.42 µM (active)
same,Potency,[5],5.25 µM (active)
